The campaign covered roughly 360,000 compounds. About 6,000 (1.7%) were called active. Entries that show only a call come without a potency. Not shown: some 8% with an inconclusive outcome. Calls come from the whole dose curve; as a rule, active = well fitted cell-killing curve with a large enough effect; inconclusive = small, poorly fitted or top-dose-only effect, or effect the other way; inactive = flat fitted curve, though single readings scatter. This excerpt belongs to a sample that is enriched for actives.
assay: qHTS for induction of synthetic lethality in tumor cells producing 2HG: qHTS for the HT-1080-NT fibrosarcoma cell line; conditions: HT-1080-NT fibrosarcoma viability, CellTiter-Glo ATP luminescence, 48 h; series mostly up to 46.1 µM;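 note: NT is the 2HG producing partner of a matched IDH1 knockdown line; nearly all actives have a fitted effect of over 55% in size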
How it was run: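 HT-1080-NT fibrosarcoma cells (2HG-overproducing), 750 cells/well in RPMI with 5% FBS, dosed after 2 h and incubated 48 h at 37C. CellTiter-Glo luminescence normalized to DMSO and no-cell wells; concentration-response curves fitted and classed.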
Potency is the fitted concentration of half-maximal effect.

Row | SMILES | Potency
1 | CN(C)CCNC(=O)c1cccc(-c2cnc3c(NC=O)cc(-c4cccc(C(F)(F)F)c4)cn23)c1 | 20.6 µM (active)
2 | COc1ccc(/C=C2/CCCc3ccccc3C2=O)cc1 | 8.2 µM (active)
3 | COc1cccc(-n2c(SCC(=O)NC3CCCCC3)nc3n[nH]c(C)c3c2=N)c1 | 14.6 µM (active)
4 | COc1ccc(C=C2CCC3C(CCCC34OCCO4)C2=O)cc1 (centres undefined) | inactive
5 | Cc1ccc(F)c(S(=O)(=O)NC(=O)C2(C)CCN2C(=O)CCc2cccs2)c1 (centres undefined) | inactive
6 | O=C(COC(=O)/C=C/c1ccc(Cl)cc1)NC1CCS(=O)(=O)C1 (centres undefined) | inactive
7 | Cc1nnc(OCC(=O)NCCC2=CCCCC2)c2ccccc12 | inactive
8 | CC(C)C[C@H]1CN([C@@H](Cc2ccccc2)CN2CCC[C@@H]2CN2C(=O)C(=O)NC[C@@H]2Cc2ccc(O)cc2)C(=O)C(=O)N1CCc1ccccc1 | inactive
9 | C[N+](C)(C)CCNC(=O)c1c[nH]c2ccccc12 | inactive
10 | CCCCNC(=O)C[C@@H]1C[C@@]2(C(=O)OCC)CCC=C2N(Cc2cccc3ccccc23)C1=O | inactive
11 | O=C(C=CC(=O)Nc1ccc(F)cc1F)Nc1ccc(F)cc1F | inactive
12 | O=C(Nc1cccc(-c2cscn2)c1)C1CCN(Cc2ccsc2)CC1 | inactive
13 | O=C(O)C(=Cc1ccc([N+](=O)[O-])cc1)CCc1ccccc1 | inactive
14 | CCOC(=O)[C@H]1Nc2ccc(Cl)cc2[C@@H]2[C@H]1C1CC(c3ccccc31)N2C(=O)OCc1ccccc1 (some centres undefined) | inactive
15 | COc1ccc(NC(=O)c2nc(-n3nc(C)cc3C)ccc2Cl)cc1Cl | inactive
16 | CCC1NC(=O)c2cccnc2-n2c1nc1ccc(C)cc1c2=O (centres undefined) | inactive
17 | C[C@H]1CN([C@@H](C)CO)C(=O)c2cc(-c3ccccc3F)cnc2O[C@H]1CN(C)C(=O)C1CCOCC1 | inactive
18 | CC1(C)CCc2cc(S(=O)(=O)N3CCN(c4nc(-c5cccs5)nc5ccccc45)CC3)ccc2O1 | inactive
19 | CCCCCCCCCCOC(=O)Cn1c(COc2ccc(C)cc2)[n+](C)c2ccccc21 | 18.4 µM (active)
20 | Cc1ccc(S(=O)(=O)N2CC[C@H]3[C@@H](C2)C(=O)C[C@@H](c2ccccc2)N3S(=O)(=O)c2ccc(C)cc2)cc1 | inactive
21 | CC(=O)Nc1cccc(-c2cc(NC=O)c3ncc(-c4ccc(F)c(Cl)c4)n3c2)c1 | 18.4 µM (active)
22 | N#Cc1cccc(NC(=O)COC(=O)c2ccccc2C(=O)c2ccc(Cl)c([N+](=O)[O-])c2)c1 | 7.31 µM (active)
23 | COC(=O)[C@]12CCCCC=C1N(Cc1ccccc1)C(=O)[C@H](CC(=O)NCc1ccc(C)o1)C2 | inactive
24 | O=C(Nc1ccccc1)c1nnsc1S(=O)(=O)c1ccc(Cl)cc1 | 20.6 µM (active)
25 | O=C(Nc1cccc(F)c1)NC1CCCCCCC1 | inactive

Row | SMILES | Potency
26 | O=C(CCC(=O)OCc1ccc(Cl)cc1)Nc1ccccc1 | inactive
27 | CCN(CC)C(=O)C1=C(C)N(Cc2ccc(F)cc2)C(=O)C(CC(=O)NC2CCCC2)C1 (centres undefined) | inactive
28 | Cc1cc(C)c(NC(=O)C[N+](C)(C)CC(O)COc2cccc3ccccc23)c(C)c1 (centres undefined) | 18.4 µM (active)
29 | COC(=O)c1ccc2nc(-c3ccc(Cl)cc3)c(Cc3cccc(F)c3)n2c1 | inactive
30 | COc1cc2nc(N3CCCN(C)CC3)nc(NC(C)C)c2cc1OC | inactive
31 | CC(C)c1ccc2c(c1)c(SC(C)(C)C)c(CC(C)(C)C(=O)O)n2Cc1ccc(Cl)cc1 | 13 µM (active)
32 | O=C(NCc1cccc(C(F)(F)F)c1)c1ccc2sc(COCCO)nc2c1 | inactive
33 | CCCCC[C@H](C)N1C[C@@H](COCc2ccccc2)Oc2cc(N3CCC[C@@H]3CO)ccc2S1(=O)=O | inactive
34 | CC(CN1CCOCC1)OC(=O)c1ccc(Cl)cc1Cl (centres undefined) | inactive
35 | CC(C)Oc1cc(F)ccc1-c1cc(C(=O)Nc2ccc(F)cc2)[nH]n1 | inactive
36 | O=C1CC(c2ccccc2)=NN1c1ccc([N+](=O)[O-])cc1 | 14.6 µM (active)
37 | CCOc1ccccc1NC(=O)Cn1nnc(C(=O)NCc2cccs2)c1N | 0.461 µM (active)
38 | Cc1nc2ccccc2nc1CC(O)(c1ccccc1)c1ccccc1 | inactive
39 | Cc1cccc(C)c1-n1nnnc1C1(C)CCC(=O)N1CCOc1ccccc1 (centres undefined) | inactive
40 | CCC(C(=O)OCC(=O)Nc1ccccc1-c1ccccc1)c1ccccc1 (centres undefined) | inactive
41 | CCOc1ccc(CCN2C(=O)c3cccnc3C2=O)cc1OCC | inactive
42 | Cc1ccc(S(=O)(=O)N2CCCCC2)cc1NC(=O)CCNC(=O)c1ccccc1Cl | inactive
43 | Cc1ccc([C@H]2C[C@H](O)[C@@H](n3cc(COC(=O)c4ccccc4)nn3)CN2C(=O)C2CCCCC2)cc1 | inactive
44 | COc1ccc(C(=O)NCC[N+](C)(C)C)cc1 | inactive
45 | CCOc1ccc(NC(=O)CSc2nnc3c(n2)[nH]c2ccc(S(=O)(=O)N4CCOCC4)cc23)cc1 | inactive
46 | O=c1c2c3c(sc2n(CCN2CCCC2)c(=O)n1Cc1ccccc1)CCCCC3 | inactive
47 | Cc1cc(C)c2nc(N(CCN(C)C)C(=O)/C=C/c3cccs3)sc2c1 | inactive
48 | O=C1C(Cl)=C(Oc2ccccc2)C(=O)c2ccccc21 | 4.11 µM (active)
49 | COc1ccccc1N1CC(C(=O)Nc2ccc(S(=O)(=O)N3CCOCC3)cc2)CC1=O (centres undefined) | inactive
50 | COc1ccc(OC)c(NC(=O)C2CCCN2S(=O)(=O)c2ccc3c(c2)CC(C)N3C(C)=O)c1 (centres undefined) | inactive

Row | SMILES | Potency
51 | O=C1NC(c2ccc(-c3ccccc3[N+](=O)[O-])o2)C(C(=O)c2ccc(Cl)cc2)C(O)(C(F)(F)F)N1 (centres undefined) | 16.4 µM (active)
52 | COC(=O)C[C@H]1C=C[C@@H](NS(=O)(=O)c2ccc(C)cc2)[C@@H](CO)O1 | inactive
53 | CCS(=O)(=O)Nc1ccc(C2=NN(C(C)=O)C(c3cccs3)C2)cc1 (centres undefined) | 23.1 µM (active)
54 | C[C@H](CO)N1C[C@H](C)[C@@H](CN(C)C(=O)C2CCCCC2)OCc2cnnn2CCCC1=O | inactive
55 | CCOC(=O)N1CCN(CCC(=O)Nc2ccccc2)CC1 | inactive
56 | O=c1c2ccccc2ncn1/N=C/c1ccccc1 | inactive
57 | CCCCCNC(=O)C(c1ccc(OC)cc1)n1c(=O)c(-c2ccccc2)nc2ccccc21 (centres undefined) | inactive
58 | O=c1[nH][nH]c2c1[C@H](c1ccc(Cl)cc1)O[C@H](CCc1ccccc1)C2 | inactive
59 | O=C(NC1CCCCC1)C(c1cc2ccccc2o1)n1c(=O)c(-c2ccco2)nc2ccccc21 (centres undefined) | inactive
60 | COc1ccc(NC(=O)CN2C(=O)NC(C)(c3ccccc3)C2=O)cn1 (centres undefined) | inactive
61 | CC1=NN(c2ccc(Cl)c(C(=O)O)c2)C(=O)/C1=C/c1ccc(-c2ccccc2[N+](=O)[O-])o1 | inactive
62 | Cc1ccc(-c2ccc(CN3C(C)C(=O)N(Cc4cn(CCC5OCCCO5)nn4)CCS3(=O)=O)cc2)cc1 (centres undefined) | inactive
63 | O=C(c1ccc(C(F)(F)F)cc1)N1CCC(=O)N([C@H](COCc2ccccc2)Cc2ccccc2)CC1 | inactive
64 | CCc1ccccc1NC(=O)[C@@H]1CCC(=O)N1C1OC(=O)c2c1ccc(OC)c2OC (some centres undefined) | inactive
65 | COc1cccc(C(O)c2ncc(-c3ccc4ccccc4c3)[nH]2)c1 (centres undefined) | inactive
66 | COC(=O)C[C@@H]1C=C[C@@H](NC(=O)c2ccc3c(c2)OCO3)[C@@H](CO)O1 | inactive
67 | Cc1ccccc1NC(=O)NCC1CCN(Cc2cccc(Cl)c2)CC1 | inactive
68 | CCN(Cc1ccncc1)C(=S)Nc1ccccc1C | inactive
69 | O=C1/C(=C/c2cccs2)CCc2ccccc21 | inactive
70 | C#CCNc1ccc(C(=O)OCC)cc1 | inactive
71 | COc1ccc(Nc2ccc3ccccc3c2)cc1 | inactive
72 | COc1ccccc1NC(=O)C1=C(C)NC(=O)NC1c1ccc(C)s1 (centres undefined) | inactive
73 | Cc1cc(OCC(=O)Nc2nccs2)c2c(C)c(C)c(=O)oc2c1 | inactive
74 | CCCNC(=O)C1(C)CCN(Cc2csc(-c3ccc(Cl)cc3)n2)C1 (centres undefined) | inactive
75 | COc1cc2c(cc1OC)CN(C(=O)c1cc(=O)c3ccccc3o1)CC2 | 5.8 µM (active)

Row | SMILES | Potency
76 | COc1cccc(NC(=O)C2(C)CCN2Cc2ccccc2Cl)c1 (centres undefined) | inactive
77 | COC(=O)Cc1ccc(OC2(C)CCN(Cc3ccc4c(c3)OCCO4)C2)cc1 (centres undefined) | inactive
78 | COc1ccc(C(=O)N2CCCCC2c2cc(C(=O)Nc3ccc(F)c(Cl)c3)no2)cc1 (centres undefined) | inactive
79 | CCOC(=O)c1c(NC(=S)SC)sc(C(=O)N2CCc3ccccc3C2)c1C | inactive
80 | COc1ccc(C2CC(c3cccc(OC)c3)=NN2c2ccc(S(N)(=O)=O)cc2)cc1 (centres undefined) | 18.4 µM (active)
81 | CC(C)C[C@H]1CNC(=O)C(=O)N1C[C@@H]1CCCN1C[C@H](Cc1ccccc1)N1C[C@H](CC(C)C)N(CC2CCCCCC2)C(=O)C1=O | inactive
82 | Cc1ccc(OS(=O)Nc2cccc3nccnc23)cc1 (centres undefined) | 11.2 µM (active)
83 | CC(C)Cc1ccc(-c2cc3nc(NCc4cccc(Cl)c4)ccn3n2)cc1 | 23.1 µM (active)
84 | Cc1ccccc1C1=N/C(=C/c2cccnc2)C(=O)O1 | inactive
85 | CCCNC(=O)C1(C)CCCN(C(=O)c2cccc(OC(C)=O)c2C)C1 (centres undefined) | inactive
86 | O=S1(=O)CC(N2CCN(Cc3ccccc3F)CC2)CN1Cc1cn(Cc2cccc(C(F)(F)F)c2)nn1 (centres undefined) | inactive
87 | O=C(Nc1ccc(C(=O)N2CCOCC2)cc1)Nc1cccc(C(F)(F)F)c1 | inactive
88 | COc1cccc(/C=N/Nc2cc(C)nc(-c3ccccc3O)n2)c1O | 8.2 µM (active)
89 | O=C(NCc1ccc(F)cc1)c1cc(C2CCCCN2C(=O)C2CCCCC2)on1 (centres undefined) | inactive
90 | O=C(COC(=O)c1ccc(S(=O)(=O)N2CCCCCC2)cc1)Nc1ccccc1C(F)(F)F | inactive
91 | CC1(C(=O)NCc2ccccc2)CSCC(=O)N1CCCn1ccnc1 (centres undefined) | inactive
92 | Cc1nc2ccccn2c(=O)c1NC(=O)c1ccc(Br)o1 | inactive
93 | COc1ccc(S(=O)(=O)N2CCCCC2c2cc(C(=O)NCc3ccc(F)cc3)no2)cc1 (centres undefined) | inactive
94 | Oc1ccc(-c2nc3ccccc3nc2-c2ccc(O)cc2O)c(O)c1 | inactive
95 | CCNC(=S)Nc1ccc2c(c1)c(=O)n(C)n2Cc1ccc(Cl)cc1 | inactive
96 | OC(CNCC1CCCO1)Cn1c2ccc(Br)cc2c2cc(Br)ccc21 (centres undefined) | 20.6 µM (active)
97 | CC1(C)CN(CCc2ccccc2)C(=O)[C@H]1CC(=O)Nc1ccc(Br)cc1 | inactive
98 | OC(c1ccccc1)c1nc(-c2cnc3ccccc3c2)cs1 (centres undefined) | inactive
99 | CCOCc1nnc(NC(=O)CSc2ccc(C)cc2)s1 | inactive

— PubChem BioAssay AID686970 (National Center for Advancing Translational Sciences (NCATS), 2013)
